Lmaj promast: inhibitors of Leishmania major promastigote growth; Leishmania major promastigotes, resazurin fluorescence viability; inhibition, % at 10 µM; hit rate 9% among 200,000; AID 1063; in the data active = inhibition above about 50%;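 note: promastigotes grown with compound for 44 hours at 28 °C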
ROMK primary: modulators of human ROMK potassium channel; Tet-inducible ROMK, thallium flux fluorescence; actives lie on both sides; hit rate 2% among 130,000; B-score at 10 µM; P48048; AID 1918;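 active = signal ratio slope over the read window, or its plate-corrected B-score, at least 3 SD from the plate mean, either direction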;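 note: B-score of the F/F0 ratio slope over 7 to 12 s after thallium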
Target sequence (P48048 whole entry, looked up): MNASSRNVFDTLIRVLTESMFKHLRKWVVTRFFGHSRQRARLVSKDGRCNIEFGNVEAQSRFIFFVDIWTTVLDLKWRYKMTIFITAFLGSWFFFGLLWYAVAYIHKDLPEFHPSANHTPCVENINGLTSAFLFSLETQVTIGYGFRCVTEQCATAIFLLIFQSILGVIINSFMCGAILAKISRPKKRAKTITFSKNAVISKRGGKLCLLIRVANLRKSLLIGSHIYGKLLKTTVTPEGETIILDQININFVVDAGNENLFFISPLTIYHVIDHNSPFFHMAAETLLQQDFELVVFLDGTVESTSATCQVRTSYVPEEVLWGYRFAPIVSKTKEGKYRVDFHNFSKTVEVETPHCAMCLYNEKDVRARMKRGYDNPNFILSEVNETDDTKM
KCC2 mod: KCC2 (human) Cl- transport modulation. Q9H2X9. hit rate 2.2% among 190,000. B-score of Tl+ flux slope (higher = more flux/activation; lower = inhibition) at 10 µM. KCC2 cells, thallium flux FluoZin-2 fluorescence;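 active = thallium flux slope and its plate-corrected score both differing from the plate sample mean at a set confidence after two filtering rounds, in either direction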;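 note: slope of fluorescence scaled to starting intensity during 10 to 20 s after thallium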
Calpain2 inh: calpain II (pig) inhibition; hit rate 0.37% among 220,000; inhibition, % at 16 µM; purified calpain II, fluorogenic peptide substrate, 30 min; AID 1236;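 active = inhibition above about 50%, limit read from the data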
WT yeast gro inh: growth inhibition of WT yeast, mitochondrial fusion screen. mitochondrial fusion phenotypic screen, WT strain. inhibition, % at 10 µM. hit rate 2.1% among 190,000. AID 1362; in the data active = inhibition above about 58%; tested in S. cerevisiae
Active calls of the source: *; nt = not tested or not shown; ! = a repeat was not active. Rows were chosen to be rich in hits. Some 12% of all compounds tested hit in one or more screens of this group.

SMILES | Lmaj promast | ROMK primary | KCC2 mod | Calpain2 inh | WT yeast gro inh
Cc1ccc(S(=O)(=O)N(C)C)cc1NC(=O)CSc1ncc(C(F)(F)F)cc1Cl | 61* | 0.1 | -0.36 | -3 | 7
O=C(CNc1cccc2ccccc12)N/N=C/c1ccc([N+](=O)[O-])cc1 | -5 | nt | 0.59 | -15 | -10
CC(C)OCCCN1C(=O)c2[nH]nc(-c3ccccc3O)c2C1c1cccc(Cl)c1 (stereo not given) | 70* | nt | 0.34 | -35 | 9
CCN(CC)C(=S)SCC(=O)c1ccccc1 | 1 | -1 | 0.0014 | -2 | -6
CCc1ccc(C(O)(c2ccccc2OC)C(CN2CCOCC2)c2ccccc2)cc1 (stereo not given) | 34 | -0.14 | -1.3 | 9 | 77*
Cc1ccc2c(c1)C1(C(=O)N2C)N2CC3(C)CN1CC(C)(C2)C3=O (stereo not given) | -3 | nt | 0.64 | 17 | 12
COC(=O)c1ccsc1NC(=O)CN1C(=O)CCC1=O | nt | nt | 0.72 | 6 | -8
CC1=C(C(=O)OC(C)C)C(c2cn(-c3ccccc3)nc2-c2cccs2)NC(=O)N1 (stereo not given) | 33 | -1.9 | 0.0023 | 4 | 0
CC(Oc1ccc(Cl)cc1Cl)C(=O)N(C)c1ccccc1 (stereo not given) | 3 | -0.21 | -0.057 | 16 | 8
CCSc1nc(O)cc(=O)n1CC | -3 | -0.3 | 0.087 | 12 | -4
COc1ccc(-c2[nH]n(-c3ccc([N+](=O)[O-])cc3)c(=O)c2C=NCc2ccncc2)cc1 | 99* | nt | 1.2 | -14 | 18
COC(=O)c1ccc(=O)n(Cc2ccco2)c1 | -3 | 0.66 | 0.45 | -35 | -10
CCn1c(C(=O)N2CCc3ccccc3C2)cc2oc3ccccc3c21 | -5 | 0.25 | -0.016 | 22 | 78*
O=C(CCCn1c(=O)c2ccccc2n(Cc2cccc(F)c2)c1=O)NC1CCN(Cc2ccccc2)CC1 | 39 | -0.45 | 0.72 | -49 | -3
COc1ccc(C)cc1S(=O)(=O)N(CC(=O)NCc1ccc(Cl)cc1)Cc1ccccc1 | 99* | -1.6 | nt | 21 | 49
C=CCOc1ccc2c(c1)c(=O)cc(C(=O)O)n2CC | nt | nt | nt | -39 | nt
C=CCc1ccc(OCCCN2CCCC(C)C2)c(OC)c1 (stereo not given) | 100* | -0.018 | nt | -40 | 0
Fc1ccc(C2CC(c3cccs3)=NN2C(=S)Nc2ccccc2)cc1 (stereo not given) | 53* | nt | 0.0019 | -34 | 20
COc1ccc(S(=O)(=O)Nc2ccccc2Cl)cc1NC(C)=O | 3 | 1.7 | -1.4 | -21 | 0
CCOc1ccc(S(=O)(=O)N2CCN(C(=O)c3cc4c(s3)CCCC4)CC2)cc1 | 78* | -1.1 | 1.3 | -8 | 63*
CCCn1nnnc1NCc1ccc(F)cc1 | -5 | -0.27 | 0.019 | -19 | -10
O=S(=O)(c1ccccc1)N1CCN=C1SCc1cccc(Cl)c1 | 22 | -0.16 | -1.6 | 34 | 54
COCCN(Cc1cc2cc(C)ccc2n2nnnc12)C(=S)Nc1ccc(C)cc1 | 57* | 3 | -1.3 | -109 | -89
CN(Cc1nc2c(s1)CCCC2)C(=O)CCc1nnc(-c2ccc3c(c2)OCO3)o1 | nt | nt | -0.37 | -11 | nt
O=C(Cc1ccccc1)NC(NCCc1ccccc1)C(Cl)(Cl)Cl (stereo not given) | 98* | nt | -0.012 | -16 | -7
SMILES | Lmaj promast | ROMK primary | KCC2 mod | Calpain2 inh | WT yeast gro inh
CCCC(=O)OCCNc1cc(SCCC(=O)OC)c2nonc2c1[N+](=O)[O-] | 16 | nt | -0.029 | 7 | 5
O=C(c1ccc(S(=O)(=O)N2CCCC2)cc1)N1CCC(CN2C(=O)c3cccc4cccc(c34)C2=O)CC1 | nt | nt | -3.1 | -68 | nt
Cc1cccc(N2CCN(C(=O)c3ccc(Cl)c(S(=O)(=O)N4CCc5ccccc5C4)c3)CC2)c1C | 99* | nt | 0.29 | -14 | 7
Cn1cnc(S(=O)(=O)Nc2ccc(OC(F)F)cc2)c1 | nt | 1.5 | 0.04 | 10 | nt
COc1ccc(S(=O)(=O)Nc2ccccc2OC)cc1NC(=O)CC1CC2CCC1C2 (stereo not given) | 100* | 0.42 | -1.2 | 4 | -18
Cc1onc(-c2c(F)cccc2Cl)c1C(=O)N1CCc2ccccc2C1 | 100* | nt | -1.1 | 15 | 14
CCOC(=O)N1CCN(CC(O)c2ccc3c(c2)CCN3)CC1 (stereo not given) | 1 | nt | -0.11 | 6 | -1
CSc1ccc(Cl)c(C(=O)NCCOc2cc(C)ccc2C(C)C)c1 | 2 | -1.2 | -1.2 | 36 | 62*
Cc1cc(C(=O)COC(=O)c2ccc[nH]c2=O)c(C)n1C1CC1 | -5 | 0.25 | 0.7 | -9 | -1
CC(=O)c1c(N2CCCC2)[nH]c(-c2ccccc2)nc1=S | 5 | 4.8* | 33* | 50 | 1
CC1CC(OCC(O)CN2CCOCC2)CC(C)(C)C1 (stereo not given) | 77* | 0.21 | 0.44 | 2 | 0
CCN(CC)S(=O)(=O)c1cccc(NC(=O)COC(=O)/C=C/c2cccs2)c1 | nt | nt | -3.4 | 40 | nt
Cc1nc(-c2cccc(NS(=O)(=O)c3cccc4ccccc34)c2)cs1 | 6 | 0.042 | nt | 2 | 62*
COc1ccc(C(c2nnnn2Cc2ccccc2)N2CCN(c3nc4ccccc4s3)CC2)cc1 (stereo not given) | 100* | nt | -0.47 | -22 | 8
COc1cccc(-n2nnc3c(=O)n(CC(=O)N4CCCc5ccccc54)cnc32)c1 | 71* | nt | -0.32 | 13 | 20
CCN(CC)CCNC(=O)c1cc2cc(Br)ccc2s1 | 96* | 0.017 | -0.16 | -6 | 4
Cc1cccn2c(=O)c3cc(C(N)=S)c(=N)n(CCCN4CCOCC4)c3nc12 | 64* | -0.084 | -0.023 | -60 | 12
COC(=O)C1=C(N)Oc2cc(C)[nH]c(=O)c2C1c1ccccc1OC (stereo not given) | nt | nt | 0.53 | -10 | nt
O=C(/C=C/Nc1ccc(Oc2ccccc2Cl)cc1)c1ccco1 | 0 | -0.21 | 0.75 | -4 | 27
Cc1[nH]c2c(C)cccc2c1CCNC(=O)C1CCCCC1C(=O)OCC(F)(F)F (stereo not given) | 0 | 0.24 | -1.3 | -4 | 1
COC(=O)Cc1ccc(NC(=S)N2CCCCC2C)cc1 (stereo not given) | -3 | 0.65 | 1.1 | 0 | -5
CCOC(=O)Cc1csc(NC(=O)c2c(O)c3ccccc3n(CC(C)C)c2=O)n1 | 79* | 2.1 | nt | -376 | 11
O=C(CSc1ccc(Cl)cc1)N1N=CCC1c1ccccc1 (stereo not given) | nt | -1.7 | 0.36 | 0 | nt
c1ccc(Oc2cccc(CN3CCOCC3)c2)cc1 | 100* | nt | 0.046 | -9 | -2
COc1ccccc1/C=C/C1=NC(=C\C=C/c2ccccc2)/C(=O)O1 | 69* | -0.13 | -0.31 | -46 | 2
CN(C)CCNc1nc2sc3c(c2c(=O)n1CCc1ccccc1)CCCCC3 | nt | nt | -0.41 | -8 | nt
Nc1ccc(N2CCN(c3ccc(F)cc3)CC2)cc1 | 78* | 0.49 | 0.34 | 14 | 5
O=C(Nc1nc2ccccc2s1)Nc1ccc([N+](=O)[O-])cc1Cl | nt | nt | nt | -28 | nt
COc1ccccc1NS(=O)(=O)c1cccc(C(=O)N/N=C/c2ccc(N3CCOCC3)cc2)c1 | 52* | nt | 1.3 | -333 | -14
Fc1cccc(C2NN=C(c3ccccc3)S2)c1 (stereo not given) | -5 | -0.64 | 26* | 16 | 6

Source: PubChem BioAssay
